The structures appear in SMILES notation. Inconclusive results are not listed. Unmarked numbers belong to inactive results. Active and inactive are the calls of the source. The call rests on the fitted dose curve; in most records, active means well fitted curve in the direction sought with a large enough effect; inconclusive means small, poorly fitted or top-dose-only effect, or another doubt; inactive means no such curve, though single readings can be large; an effect the other way counts as inactive or inconclusive.

For experiment [1], the target named is ATP-dependent 6-phosphofructokinase (Trypanosoma brucei brucei) (UniProt O15648). The experiment in a line: qHTS Assay to Find Inhibitors of T. brucei phosphofructokinase: hit validation (AID 492961). Further: on the % scale 0 is the no-effect control and ±100 the full control effect. The essentials:
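Luminescence from ADP-Glo reports ADP generated as T. brucei PFK (1.25 nM) phosphorylates 0.5 mM fructose-6-phosphate using 0.1 mM ATP. Reactions ran 45 min at room temperature, pH 8.0.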
In general terms: qHTS replaces the single test concentration by a dilution series.

Experiment [2] can be described thus: qHTS profiling for inhibitors of Plasmodium falciparum proliferation (AID 504749). Further: nearly all actives have a fitted effect of over 60% in size. Further: potency means the concentration at half of the fitted maximal effect.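 On activity, negative = inhibition: 0% = DMSO vehicle and full inhibition = artemisinin control.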 To be noted: P. falciparum in erythrocytes, SYBR Green DNA, 72 h. The essentials:
(§1)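 Each compound contacts P. falciparum-infected red blood cells for 72 h at 37 C; lysis buffer (Tris, EDTA, saponin, Triton X, SYBR Green I) is added and fluorescence measured next morning; values normalized to controls.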

Another experiment concerns 3D7. The experiment is described as above. Particulars: P. falciparum in erythrocytes, SYBR Green DNA, 72 h; series mostly up to 28.7 µM. The essentials:
as §1

A further experiment has as its system 7G8. Described as above. Particulars: P. falciparum in erythrocytes, SYBR Green DNA, 72 h; series mostly up to 28.7 µM. The essentials: as §1
In another experiment the test system is AS120. The description is as above. Particulars: P. falciparum in erythrocytes, SYBR Green DNA, 72 h; series mostly up to 28.7 µM. The essentials: as §1
The subject of a further experiment is ATS189. Described as above. Particulars: P. falciparum in erythrocytes, SYBR Green DNA, 72 h; series mostly up to 28.7 µM. The essentials: as §1
The test system of a further experiment is CP185. The description is as above. Particulars: P. falciparum in erythrocytes, SYBR Green DNA, 72 h; series mostly up to 28.7 µM. The essentials:
as §1

The test system of a further experiment is CP191. Described as above. To be noted: P. falciparum in erythrocytes, SYBR Green DNA, 72 h; series mostly up to 28.7 µM. The essentials: as §1
In another experiment the test system is CP192. Described as above. To be noted: P. falciparum in erythrocytes, SYBR Green DNA, 72 h; series mostly up to 28.7 µM. The essentials:
as §1

The test system of the next experiment is CP194. The experiment is described as above. Particulars: P. falciparum in erythrocytes, SYBR Green DNA, 72 h; series mostly up to 28.7 µM. The essentials: as §1
The next experiment concerns CP201. The description is as above. Particulars: P. falciparum in erythrocytes, SYBR Green DNA, 72 h; series mostly up to 28.7 µM. The essentials: as §1
The test system of another experiment is CP203. The description is as above. Particulars: P. falciparum in erythrocytes, SYBR Green DNA, 72 h; series mostly up to 28.7 µM. The essentials:
as §1

A further experiment deals with CP247. The experiment is described as above. To be noted: P. falciparum in erythrocytes, SYBR Green DNA, 72 h; series mostly up to 28.7 µM. The essentials:
as §1

The next experiment has as its system CP286. The experiment is described as above. To be noted: P. falciparum in erythrocytes, SYBR Green DNA, 72 h; series mostly up to 28.7 µM. The essentials:
as §1

A further experiment concerns CP291. Described as above. To be noted: P. falciparum in erythrocytes, SYBR Green DNA, 72 h; series mostly up to 28.7 µM. The essentials: as §1
The next experiment concerns CP305. The description is as above. Particulars: P. falciparum in erythrocytes, SYBR Green DNA, 72 h; series mostly up to 28.7 µM. The essentials: as §1
The subject of a further experiment is HB3. Described as above. Particulars: P. falciparum in erythrocytes, SYBR Green DNA, 72 h; series mostly up to 28.7 µM. The essentials: as §1
The test system of the next experiment is P94_40. The experiment is described as above. Particulars: P. falciparum in erythrocytes, SYBR Green DNA, 72 h; series mostly up to 28.7 µM. The essentials: as §1
The subject of the next experiment is PC49. Described as above. Particulars: P. falciparum in erythrocytes, SYBR Green DNA, 72 h; series mostly up to 28.7 µM. The essentials:
as §1

The mark [3] stands for this setting: at 28.7 µM (top of the series), parasite line A.
[4] abbreviates: at 28.7 µM (top of the series), parasite line B.

Chain of ATP-dependent 6-phosphofructokinase (Trypanosoma brucei brucei) (O15648 whole entry, looked up): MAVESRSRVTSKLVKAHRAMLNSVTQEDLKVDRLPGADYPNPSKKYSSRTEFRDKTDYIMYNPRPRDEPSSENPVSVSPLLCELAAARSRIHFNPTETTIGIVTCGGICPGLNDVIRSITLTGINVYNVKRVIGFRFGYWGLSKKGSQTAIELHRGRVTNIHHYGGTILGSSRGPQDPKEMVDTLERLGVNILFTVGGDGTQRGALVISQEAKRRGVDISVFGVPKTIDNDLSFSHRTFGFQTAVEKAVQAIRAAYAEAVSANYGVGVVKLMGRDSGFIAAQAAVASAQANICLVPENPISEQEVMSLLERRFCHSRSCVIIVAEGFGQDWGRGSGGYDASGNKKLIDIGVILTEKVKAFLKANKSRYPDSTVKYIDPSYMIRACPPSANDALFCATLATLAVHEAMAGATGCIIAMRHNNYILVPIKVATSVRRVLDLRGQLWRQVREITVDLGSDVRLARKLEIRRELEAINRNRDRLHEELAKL

Regarding `CC(=O)OCC(=O)[C@@]1(O)CCC2C3C[C@H](C)C4=CC(=O)C=CC4(C)C3C(O)CC21C` (stereo not given in full), the Potency result (in experiment [1]; in the experiment with 3D7; with 7G8; with AS120; in the experiment on ATS189; in the experiment with CP185) was “inactive” each time. In addition, the Potency result in the experiment on CP191, with CP192, in the experiment on CP194, in the experiment with CP201, in the experiment on CP203 and in the experiment with CP247 was “inactive” each time. Further, the Potency entry in the experiment with CP286, in the experiment with CP291, in the experiment on CP305, in the experiment with HB3, in the experiment on P94_40 and in the experiment on PC49 was “inactive” throughout. Moreover, the values for the activity, negative = inhibition in experiment [2] (setting [3]) and in experiment [2] (setting [4]) were 2.49% and 4.17%, respectively.

As for `O=C(OC[C@@H]1O[C@@](O)(COC(=O)c2cccnc2)[C@H](OC(=O)c2cccnc2)[C@H]1OC(=O)c1cccnc1)c1cccnc1`, the Potency result (in experiment [1]; in the experiment on 3D7; in the experiment on 7G8; in the experiment on AS120; in the experiment on ATS189; with CP185) was “inactive” each time. In addition, the Potency result in the experiment on CP191, in the experiment with CP192, in the experiment on CP194, with CP201, in the experiment with CP203 and in the experiment with CP247 was “inactive” in each case. Also, the Potency entry with CP286, with CP291, in the experiment with CP305, in the experiment on HB3, with P94_40 and in the experiment with PC49 was “inactive” in each case. Further, the results for the activity, negative = inhibition in experiment [2] (setting [3]) and in [2] (setting [4]) were 18.2% and -0.864%, respectively.

With `CC(=O)N[C@H]1[C@H](O[C@@H]2c3ccc(c(Cl)c3)Oc3cc4cc(c3O[C@@H]3O[C@H](CO)[C@@H](O)[C@H](O)C3C)Oc3ccc(cc3Cl)C[C@H]3NC(=O)[C@@H](N)c5ccc(O)c(c5)Oc5cc(O)cc(c5)[C@H](NC3=O)C(=O)N[C@H]4C(=O)N[C@H]3C(=O)N[C@@H]2C(=O)N[C@@H](C(=O)O)c2cc(O)cc(O[C@H]4O[C@H](CO)[C@@H](O)C(O)[C@@H]4O)c2-c2cc3ccc2O)O[C@H](CO)[C@@H](O)[C@@H]1O` (stereo not given in full), the Potency entry (in experiment [1]; in the experiment with 3D7; in the experiment with 7G8; with AS120; in the experiment with ATS189; in the experiment with CP185) was “inactive” in each case. Moreover, the Potency result in the experiment on CP191, in the experiment on CP192, with CP194, in the experiment on CP201, with CP203 and in the experiment on CP247 was “inactive” throughout. For the same molecule, the Potency result in the experiment on CP286, in the experiment with CP291, with CP305, in the experiment on HB3, with P94_40 and with PC49 was “inactive” each time. The activity, negative = inhibition in experiment [2] (at 12.8 µM (top of the series), parasite line A) is -7.42%; in experiment [2] (at 12.8 µM (top of the series), parasite line B), 7.54%.

As to `NC(=O)NC(CCC(=O)O)C(=O)O` (stereo not given), the Potency entry (in experiment [1]; in the experiment on 3D7; with 7G8; in the experiment with AS120; with ATS189; in the experiment on CP185) was “inactive” in each case. The Potency entry in the experiment with CP191, in the experiment on CP192, with CP194, with CP201, in the experiment on CP203 and in the experiment with CP247 was “inactive” in each case. Moreover, the Potency entry with CP286, in the experiment with CP291, in the experiment with CP305, in the experiment with HB3, in the experiment on P94_40 and in the experiment with PC49 was “inactive” throughout. Also, the results for the activity, negative = inhibition in [2] (setting [3]) and in experiment [2] (setting [4]) were -0.405% and 3.49%, respectively.

`Cc1ccccc1N1C(=O)c2cc(N)ccc2N/C1=C\F`: the Potency entry (in experiment [1]; in the experiment on 3D7; in the experiment with 7G8; in the experiment on AS120; with ATS189; in the experiment with CP185) was “inactive” throughout. For the same molecule, the Potency entry with CP191, in the experiment on CP192, with CP194, with CP201, in the experiment with CP203 and in the experiment on CP247 was “inactive” each time. For the same molecule, the Potency result in the experiment on CP286, in the experiment on CP291, in the experiment on CP305, in the experiment on HB3, in the experiment with P94_40 and with PC49 was “inactive” throughout. The values for the activity, negative = inhibition in experiment [2] (setting [3]) and in [2] (setting [4]) were -6.61% and -18.2%, respectively.

As for `COc1cc2c(cc1O)CCN[C@@]21CS[C@H]2c3c(OC(C)=O)c(C)c4c(c3C(COC1=O)N1C2C2c3c(cc(C)c(OC)c3O)CC([C@@H]1O)N2C)OCO4` (stereo not given in full), the Potency entry in experiment [1] was “inactive”. The Potency in [2] (parasite line A) is 0.9 nM (active); in experiment [2] (parasite line B) it was 0.9 nM (active); in the experiment with 3D7, 0.3 nM (active); in the experiment with 7G8, 0.3 nM (active); with AS120 it was 0.9 nM (active); in the experiment with ATS189 it was 1 nM (active). Also, the Potency is 1.1 nM (active) in the experiment on CP185; 1 nM (active) with CP191; 1.5 nM (active) with CP192; 1.3 nM (active) in the experiment on CP194; 1.3 nM (active) in the experiment on CP201; 0.4 nM (active) in the experiment on CP203. Also, the Potency in the experiment on CP247 was 1.1 nM (active); with CP286, 0.3 nM (active); in the experiment on CP291 it was 0.4 nM (active); in the experiment on CP305, 0.5 nM (active); with HB3, 0.3 nM (active); in the experiment on P94_40, 0.9 nM (active). Also, the Potency in the experiment with PC49 was 1.3 nM (active).

(Values after PubChem BioAssay (NCATS).)
